Test [1] is described as follows: qHTS assay for small molecule agonists of the p53 signaling pathway (AID 651631; calls by dose curve; also: nearly all actives have a fitted effect of over 15% in size; also: potency is read from the fitted curve at half-maximal effect). The procedure, abridged:
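Agonist mode screen using a stably integrated beta-lactamase gene under p53 response elements in HCT-116 cells. Compound exposure lasts 16 h at 37 °C; fluorescence intensity is measured following 2 h FRET substrate loading.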

Test [2] in a line: qHTS assay for small molecules that induce genotoxicity in human embryonic kidney cells expressing luciferase-tagged ATAD5 (AID 651632). Also: nearly all actives have a fitted effect of over 15% in size. The procedure, abridged: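 HEK293T cells carrying a luciferase reporter tagged to ATAD5 were exposed to compound or DMSO vehicle for 16 hr at 37C, 5% CO2. Amplite was added, and after 30 min at room temperature luciferase activity was read as a marker of ATAD5 induction.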

Test [3] in a line: qHTS assay for small molecule agonists of the p53 signaling pathway - cell viability (AID 651633; calls by dose curve; also: nearly all actives have a fitted effect of over 30% in size; also: potency is read from the fitted curve at half-maximal effect). The gist of the method: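 p53RE-bla cells, seeded at 4,000 per well and rested 5 h at 37 C/5% CO2, received compounds in DMSO for 16 h at 37 C. CellTiter-Glo was then added, and luminescence was read after 30 min at room temperature to gauge cytotoxicity.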
Test [4] is described as follows: qHTS assay for small molecule disruptors of the mitochondrial membrane potential (AID 720635). Also: potency is read from the fitted curve at half-maximal effect. The gist of the method:
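HepG2 cells (2,000/well) attached overnight at 37C, then took compound for 1 hr at 37C, 5% CO2. Mito-MPS dye was added for 30 min; fluorescence was read at 490/535 nm (monomers) and 540/590 nm (aggregates).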

Test [5] can be described thus: qHTS assay to test for compound auto fluorescence at 590 nm (red) in HepG2 cells (AID 720674). The procedure, abridged:
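Intrinsic compound fluorescence in the red window (Ex/Em 540/590 nm) is measured in attached HepG2 cells exposed for 1 hr, DMSO vehicle as baseline, benchmarked to Rose Bengal sodium.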

The nature of test [6]: qHTS assay to test for compound auto fluorescence at 535 nm (green) in HepG2 cells (AID 720675). Also: potency is read from the fitted curve at half-maximal effect.
Test [7] is described as follows: qHTS assay to test for compound auto fluorescence at 460 nm (blue) in HEK293 cells (AID 720678). Also: potency is read from the fitted curve at half-maximal effect. The gist of the method: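 After cell attachment (4-5 hr, 37C), compounds were pinned onto HEK293 monolayers in 10% dialyzed FBS medium. The blue channel (405/460 nm) was read following overnight culture. Equivalency was calculated against triamterene.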
Test [8] in a line: qHTS assay to test for compound auto fluorescence at 590 nm (red) in HEK293 cells (AID 720679). The gist of the method:
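Plates of HEK293 cells (10% dialyzed FBS) are treated with 23 nL compound or DMSO vehicle after a 4-5 hr attachment period, incubated overnight at 37C, and read for red fluorescence at 540/590nm.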

The nature of test [9]: qHTS assay for small molecules that induce genotoxicity in human embryonic kidney cells expressing luciferase-tagged ATAD5 - cell viability (AID 651634; calls by dose curve; also: nearly all actives have a fitted effect of over 25% in size; also: potency is read from the fitted curve at half-maximal effect). The procedure, abridged:
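HEK293T cells expressing luciferase-tagged ATAD5 were exposed to compound or DMSO for 15.5 hr at 37C, 5% CO2. Viability was then read as live-cell protease activity by CellTiter-Fluor fluorescence after 30 min at 37C.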

The nature of test [10]: qHTS assay for small molecule disruptors of the mitochondrial membrane potential - cell viability (AID 720634; calls by dose curve; also: nearly all actives have a fitted effect of over 20% in size; also: potency is read from the fitted curve at half-maximal effect). The gist of the method:
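HepG2 cells seeded overnight at 37 C, then exposed to compound or DMSO for 1 hr at 37 C, 5% CO2. m-MPI dye added, then CellTiter-Glo for 30 min at room temperature; viability read as ATP luminescence.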

Values joined by “and” are separate entries in the source; they are usually repeats but may differ in a detail not shown here. Equal entries are not always repeated. Values without a mark were called inactive. Records with an inconclusive call do not appear. Active and inactive are the calls of the source. Unless noted, calls follow the shape of the dose curve; as a rule, active = well fitted curve in the direction sought with a large enough effect in the repeat runs; inconclusive = weak or mixed curves; inactive = no such curve, though single readings can be large; an effect the other way counts as inactive or inconclusive.
Tags tell the direction and shape of the fitted curve or compound fluorescence and quenching.

With `CCOC(=O)C1=C(C)NC(C)=C(C(=O)OCC)C1c1ccccc1/C=C/C(=O)OC(C)(C)C`, the Potency was 29.8 µM (active) in test [1], 29.8 µM (active) in [3] and 10.6 µM (active) in [4]. The Potency result in test [2], in test [5], in test [6], in test [7] and in test [8] was “inactive” throughout.
For `CC(=O)Oc1ccc(C2(c3ccc(OC(C)=O)cc3)C(=O)Nc3ccccc32)cc1`, the Potency in test [1] is 211 nM (active) and 237 nM (active); in [3], 150 nM (active) and 266 nM (active). The Potency result in test [9], in test [5], in test [6], in [7] and in [8] was “inactive” throughout.
Consider `CCCCCCCC/C=C\CCCCCCCC(=O)OCCOC(=O)CCCCCCC/C=C\CCCCCCCC`, for which the Potency entry in [1], in test [3], in test [9], in test [10], in [6] and in [7] was “inactive” throughout. Moreover, the Potency result in [8] was “inactive”. Further, the Potency in test [4] is 79.8 µM (active).
`C/C=C/C=N/NC(=O)c1ccncc1`: the Potency result in test [2], in test [3], in test [9], in test [10], in [4] and in [5] was “inactive” throughout. Moreover, the Potency entry in [6], in [7] and in test [8] was “inactive” throughout.
As to `CCCCCCCCCCCCCCNCCO`, the Potency result in test [1], in [3], in test [10], in [5], in test [6] and in [7] was “inactive” in each case.
With `CC1CCCNC1` (stereo not given), the Potency entry in test [1], in [3], in [9], in [10], in test [5] and in [6] was “inactive” in each case. Further, the Potency result in test [7] and in test [8] was “inactive” in each case.
In the case of `CNC(=O)c1cc(Oc2ccc(NC(=O)Nc3ccc(Cl)c(C(F)(F)F)c3)cc2)ccn1`, the Potency is 5.96 µM (active) in [1], 5.96 µM (active) in [3] and 0.88 µM (active) in test [4]. Moreover, the Potency result in [2], in test [5], in test [6], in test [7] and in test [8] was “inactive” throughout.
As for `Cc1cn[nH]c1`, the Potency result in test [1], in [3], in [9], in test [10], in test [4] and in [6] was “inactive” throughout. In addition, in [7], the Potency result is “inactive”.
As for `CC(COC(=O)c1ccccc1)OC(=O)c1ccccc1` (stereo not given), the Potency entry in test [1], in test [3], in test [9], in test [10], in test [5] and in test [6] was “inactive” each time. Besides, the Potency entry in test [7] and in test [8] was “inactive” throughout.
In the case of `O=C(O)CC(=O)O`, the Potency result in test [1], in test [3], in test [10], in [5], in test [6] and in test [7] was “inactive” throughout. The Potency entry in [8] was “inactive”.
As to `C[n+]1c2cc(N)ccc2cc2ccc(N)cc21` (tested in a mixture with another compound), the Potency was 7.5 µM (active) in test [1], 0.668 µM (active) in [4], 14.1 µM (active) in [6] and 12.6 µM [fluorescent] (active) in [7]. The Potency entry in test [10], in test [5] and in test [8] was “inactive” in each case.
Regarding `CCC(C)c1cc([N+](=O)[O-])cc([N+](=O)[O-])c1OC(=O)OC(C)C` (stereo not given), the Potency in [1] was 30.6 µM (active); in test [10], 21.7 µM (active); in test [4], 3.06 µM (active). The Potency result in test [5], in test [6], in test [7] and in [8] was “inactive” throughout.
As to `O=C1c2c(O)ccc([N+](=O)[O-])c2C(=O)c2c([N+](=O)[O-])ccc(O)c21`, the Potency entry in [2], in test [5], in test [6], in test [7] and in [8] was “inactive” in each case. Further, the Potency in test [3] was 8.56 µM (active); in test [9], 9.6 µM (active); in [10] it was 30.4 µM (active); in [4] it was 0.054 µM (active).
Consider `CC(C)=C1CC[C@@H](C)CC1=O`, for which the Potency result in test [1], in test [3], in [9], in test [10], in test [4] and in [5] was “inactive” in each case. For the same compound, the Potency entry in test [6] and in test [7] was “inactive” each time.
As to `CC(O)C#CC(C)O` (stereo not given), the Potency entry in test [1], in test [9], in test [10], in [6], in test [7] and in test [8] was “inactive” each time.
Regarding `CCCCCCCCCCCCOC(=O)c1cc(O)c(O)c(O)c1`, the Potency in test [1] is 68.3 µM (active) and 61.1 µM (active); in [3], 48.3 µM (active) and 48.6 µM (active); in test [9], 60.9 µM (active) and 13.7 µM (active); in [10], 60.9 µM (active) and 54.5 µM (active); in test [4], 3.05 µM (active) and 4.33 µM (active). The Potency result in test [6], in [7] and in test [8] was “inactive” throughout.
For the compound `COCC(=O)O[C@]1(CCN(C)CCCc2nc3ccccc3[nH]2)CCc2cc(F)ccc2[C@@H]1C(C)C`, the Potency result in test [2], in test [5], in [6], in test [7] and in test [8] was “inactive” throughout. Further, the Potency was 11.9 µM (active) in test [3], 10.6 µM (active) in [9], 26.6 µM (active) in [10] and 3.35 µM (active) in [4].
As to `CCCC(CC)CCCCCCCN` (stereo not given), the Potency entry in [1], in test [3], in test [10], in test [5], in [6] and in [7] was “inactive” in each case. Moreover, the Potency entry in test [8] is “inactive”.
Consider `Cn1cnc2ncnc(N)c21`, for which the Potency result in test [1], in test [2], in test [3], in [10], in test [6] and in test [7] was “inactive” throughout. Besides, the Potency entry in test [8] is “inactive”.
Take `ClC/C=C\CCl`: the Potency result in test [1], in test [3], in test [9], in [10], in test [4] and in [5] was “inactive” throughout. For the same compound, the Potency entry in [6], in test [7] and in test [8] was “inactive” in each case.
With `COc1cc(C(=O)NS(=O)(=O)c2ccccc2C)ccc1Cc1cn(C)c2ccc(NC(=O)OC3CCCC3)cc12`, the Potency result in test [2], in [9], in test [10], in test [5], in test [6] and in [7] was “inactive” each time. Moreover, the Potency entry in [8] was “inactive”. Moreover, the Potency in test [3] is 5.96 µM (active); in [4], 9.44 µM (active).
For `COC(=O)NCCC[Si](OC)(OC)OC`, the Potency result in test [1], in [3], in test [9], in test [10], in test [5] and in test [6] was “inactive” in each case. In test [7], the Potency result was “inactive”.
Regarding `CC(C)c1cccc(C(C)C)c1N1C(=O)c2ccc(O)cc2C1=O`, the Potency is 1.54 µM (active) in test [1], 9.69 µM (active) in test [10], 1.22 µM (active) in [4] and 39.8 µM [fluorescent] (active) in test [7]. Besides, the Potency result in test [9], in [5], in test [6] and in test [8] was “inactive” each time.
For the compound `C/C=C/C(=O)Oc1c(CCCCCC(C)C)cc([N+](=O)[O-])cc1[N+](=O)[O-]`, the Potency in [1] was 0.864 µM (active); in test [3], 15.4 µM (active); in test [10], 3.06 µM (active); in [4], 0.109 µM (active). Also, the Potency entry in test [5], in test [6], in test [7] and in test [8] was “inactive” throughout.
Take `CCN(CC)CCNc1ccc(CO)c2sc3ccccc3c(=O)c12`: the Potency in test [1] was 5.96 µM (active); in test [9], 23.7 µM (active). The Potency result in [10], in test [5], in test [6] and in test [7] was “inactive” in each case.
As for `C=CCCCCCCC=C`, the Potency entry in test [1], in [3], in test [9], in test [10], in test [4] and in [5] was “inactive” throughout. Further, the Potency result in test [6], in test [7] and in [8] was “inactive” throughout.

The values above are taken from PubChem BioAssay (Tox21).
